{"source": "PubChem BioAssay (NCI)", "note": "Compounds without any hit were thinned out: in the full panel of roughly 79,000, 15% have a hit. The source made the active and inactive calls. Cut-off read from the data, not from the text of the source: active = growth inhibition above about 70%; inactive = the rest."}
{"assay": "NCI Yeast Anticancer Drug Screen. Data for the rad50EPP+ strain (AID 151);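 note: 0% = growth of vehicle-treated control cultures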", "conditions": "S. cerevisiae rad50 mutant strain, at 3.7 µM, stronger effect = higher value", "how_it_was_run": "(§1)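 Exposing the rad50EPP+ strain to each compound, growth was compared with vehicle-only cultures to give inhibition.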"}
{"smiles": "Cc1cc(-c2cc(C)c(O)c(C(C)(C)C)c2)cc(C(C)(C)C)c1O", "growth inhibition": "-31% (inactive)"}
{"smiles": "Nc1cc(N)c(N=Nc2cccc3c(S(=O)(=O)O)cccc23)cc1N=Nc1cc([N+](=O)[O-])ccc1O", "growth inhibition": "3% (inactive)"}
{"smiles": "Nc1ccc(F)cc1S", "growth inhibition": "-19% (inactive)"}
{"smiles": "Brc1ccccc1-c1ncc(-c2ccccc2)o1", "growth inhibition": "10% (inactive)"}
{"smiles": "COc1cc(C2SCC(=O)N2c2ccc(-c3ccc(-n4c(-c5ccccc5)nc5ccccc5c4=O)cc3)cc2)ccc1O", "note": "(stereo unspecified)", "growth inhibition": "13% (inactive)"}
{"smiles": "Nc1ncnc2c1ncn2C1OC(CO)CC1O", "note": "(stereo unspecified)", "growth inhibition": "-12% (inactive)"}
{"smiles": "COc1cc(CSc2ccc(O)cc2)cc(O)c1O", "growth inhibition": "-4% (inactive)"}
{"smiles": "CCOC(=O)C1N=[N+](c2ccccc2)C(=O)/C1=C\\n1c(=S)[nH]c2ccc([N+](=O)[O-])cc21", "note": "(stereo unspecified)", "growth inhibition": "1% (inactive)"}
{"smiles": "O=C(NNc1ccccc1)c1ccc(Cl)c(Cl)c1", "growth inhibition": "5% (inactive)"}
{"smiles": "Cc1ccc(CC2(OCCN(C)C)CCC(C(C)(C)C)CC2)cc1", "note": "(stereo unspecified)", "growth inhibition": "-9% (inactive)"}
{"smiles": "C[C@]12CC[C@H](O)CC1=CC[C@@H]1C2CC[C@]2(C)C(=O)NC(=O)CC12", "note": "(stereo partly specified)", "growth inhibition": "-19% (inactive)"}
{"smiles": "CCCC/C=C/C(C)(C(=O)OCC)C(=O)OCC", "growth inhibition": "0% (inactive)"}
{"smiles": "CCc1c(Cl)c(C)cc(O)c1Cl", "growth inhibition": "-13% (inactive)"}
{"smiles": "O=C(/C=C(/c1ccccc1)N1CCCCC1)c1ccccc1", "growth inhibition": "16% (inactive)"}
{"smiles": "CCCC(=O)Oc1ccc(/C=N/NC(N)=S)nc1", "growth inhibition": "7% (inactive)"}
{"smiles": "CCc1nc2ccc(NCCN(C)C)c3c(=O)c4ccccc4n1c23", "growth inhibition": "26% (inactive)"}
{"smiles": "Cc1sc2ccc3ccccc3c2[n+]1C", "growth inhibition": "-10% (inactive)"}
{"smiles": "COc1c(O)c(C=O)c(Br)c(C=O)c1O", "growth inhibition": "43% (inactive)"}
{"smiles": "Cc1ccc(Cl)cc1NC(=O)OCCN(C)C(=O)Nc1cc(Cl)ccc1C", "growth inhibition": "-20% (inactive)"}
{"smiles": "Cc1nc2ccccc2nc1NNc1ccccc1", "growth inhibition": "-5% (inactive)"}
{"assay": "NCI Yeast Anticancer Drug Screen. Data for the rad50EPP+ strain (AID 151);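 note: 0% = growth of vehicle-treated control cultures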", "conditions": "S. cerevisiae rad50 mutant strain, at 11.0 µM, stronger effect = higher value", "how_it_was_run": "as §1"}
{"smiles": "O=P(NC1CCCCC1)(OCc1ccccc1)OCc1ccccc1", "growth inhibition": "10% (inactive)"}
{"smiles": "COc1oc(C(=O)NC2CCCCC2)c(-c2ccc(Cl)cc2)c1S(=O)(=O)c1ccccc1", "growth inhibition": "-18% (inactive)"}
{"smiles": "C[Si](C)(C)/C=C/CCNC(C#N)c1ccccc1", "note": "(stereo unspecified)", "growth inhibition": "-17% (inactive)"}
{"smiles": "CCOc1ccc(NC(=O)C2=C(C)NC(C)=C(C(=O)Nc3ccc(OCC)cc3)C2c2cccc([N+](=O)[O-])c2)cc1", "growth inhibition": "1% (inactive)"}
{"smiles": "CN(C)CCOC1(Cc2ccc(F)cc2)CCC(C(C)(C)C)CC1", "note": "(stereo unspecified)", "growth inhibition": "-27% (inactive)"}
{"smiles": "CC(=O)Nc1ccc2c(c1)Cc1cc(N=C3C=CC(=O)O3)ccc1-2", "growth inhibition": "96% (active)"}
{"smiles": "O=C1C=C(Cl)C(=O)C(c2ccc(Cl)cc2)=C1", "growth inhibition": "83% (active)"}
{"smiles": "CNCCCNc1c2ccccc2nc2cccc([N+](=O)[O-])c12", "growth inhibition": "96% (active)"}
{"smiles": "CCCCCCCCCCCC(O)S(=O)(=O)O", "note": "(stereo unspecified)", "growth inhibition": "7% (inactive)"}
{"smiles": "CC(C)OC(=O)c1ccc(CCc2cc(O)c(Br)cc2O)cc1", "growth inhibition": "94% (active)"}
{"smiles": "CCc1cc(O)c(Cl)c(C)c1Cl", "growth inhibition": "-13% (inactive)"}
{"smiles": "C(=Nc1ccc(-c2cc(-c3ccccc3)nc3ccc4ccccc4c23)cc1)c1ccccc1", "growth inhibition": "15% (inactive)"}
{"smiles": "CSc1nc(C)c(CCOC(C)=O)c(N=P(c2ccccc2)(c2ccccc2)c2ccccc2)n1", "growth inhibition": "1% (inactive)"}
{"smiles": "CS(=O)(=O)SCc1ccc([N+](=O)[O-])cc1", "growth inhibition": "97% (active)"}
{"smiles": "COC1=C(OC)C(=O)C(Sc2ccc3ccccc3c2)=CC1=O", "growth inhibition": "67% (inactive)"}
{"smiles": "COc1nc2c(c(=O)n1C)N=C(c1ccccc1)[C@H](C(CC(=O)c1ccccc1)c1ccccc1)C(c1ccccc1)N2", "note": "(stereo partly specified)", "growth inhibition": "-46% (inactive)"}
{"smiles": "Cc1cc(-c2cc(C)c(O)c(C(C)(C)C)c2)cc(C(C)(C)C)c1O", "growth inhibition": "-29% (inactive)"}
{"smiles": "Nc1cc(N)c(N=Nc2cccc3c(S(=O)(=O)O)cccc23)cc1N=Nc1cc([N+](=O)[O-])ccc1O", "growth inhibition": "-4% (inactive)"}
{"smiles": "Nc1ccc(F)cc1S", "growth inhibition": "-37% (inactive)"}
{"smiles": "Brc1ccccc1-c1ncc(-c2ccccc2)o1", "growth inhibition": "-1% (inactive)"}
{"smiles": "COc1cc(C2SCC(=O)N2c2ccc(-c3ccc(-n4c(-c5ccccc5)nc5ccccc5c4=O)cc3)cc2)ccc1O", "note": "(stereo unspecified)", "growth inhibition": "19% (inactive)"}
{"smiles": "Nc1ncnc2c1ncn2C1OC(CO)CC1O", "note": "(stereo unspecified)", "growth inhibition": "-10% (inactive)"}
{"smiles": "COc1cc(CSc2ccc(O)cc2)cc(O)c1O", "growth inhibition": "-6% (inactive)"}
{"smiles": "CCOC(=O)C1N=[N+](c2ccccc2)C(=O)/C1=C\\n1c(=S)[nH]c2ccc([N+](=O)[O-])cc21", "note": "(stereo unspecified)", "growth inhibition": "4% (inactive)"}
{"smiles": "O=C(NNc1ccccc1)c1ccc(Cl)c(Cl)c1", "growth inhibition": "13% (inactive)"}
{"smiles": "Cc1ccc(CC2(OCCN(C)C)CCC(C(C)(C)C)CC2)cc1", "note": "(stereo unspecified)", "growth inhibition": "-3% (inactive)"}
{"smiles": "C[C@]12CC[C@H](O)CC1=CC[C@@H]1C2CC[C@]2(C)C(=O)NC(=O)CC12", "note": "(stereo partly specified)", "growth inhibition": "18% (inactive)"}
{"smiles": "CCCC/C=C/C(C)(C(=O)OCC)C(=O)OCC", "growth inhibition": "4% (inactive)"}
{"smiles": "CCc1c(Cl)c(C)cc(O)c1Cl", "growth inhibition": "8% (inactive)"}
{"smiles": "O=C(/C=C(/c1ccccc1)N1CCCCC1)c1ccccc1", "growth inhibition": "42% (inactive)"}
{"smiles": "CCCC(=O)Oc1ccc(/C=N/NC(N)=S)nc1", "growth inhibition": "0% (inactive)"}
{"smiles": "CCc1nc2ccc(NCCN(C)C)c3c(=O)c4ccccc4n1c23", "growth inhibition": "39% (inactive)"}
{"smiles": "Cc1sc2ccc3ccccc3c2[n+]1C", "growth inhibition": "-40% (inactive)"}
{"smiles": "COc1c(O)c(C=O)c(Br)c(C=O)c1O", "growth inhibition": "75% (active)"}
{"smiles": "Cc1ccc(Cl)cc1NC(=O)OCCN(C)C(=O)Nc1cc(Cl)ccc1C", "growth inhibition": "-14% (inactive)"}
{"smiles": "Cc1nc2ccccc2nc1NNc1ccccc1", "growth inhibition": "22% (inactive)"}
